# Measured values: PubChem BioAssay (EPA / NIEHS)
# Records with an inconclusive call do not appear. Active and inactive are the calls of the source. The calls were made as follows: active = hit-call score of the fitted dose curve at least 0.9, where 1 is the maximum; inconclusive = response in the unintended direction; inactive = score below 0.9.
# Assay: IUF_NPC2-5_cytotoxicity_72hr: Cytotoxicity Assessment at 72 hours in the Leibniz Research Institute for Environmental Medicine (IUF) Neural Progenitor Cell Migration and Differentiation Assay for Cytotoxicity (NPC2-5) (AID 2284306);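 also: LDH release into supernatant measured by resorufin fluorescence marking membrane damage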
# Method: IUF_NPC2-5 is a cell-based, multiplexed assay that uses hNPC, a human primary neural progenitor cells, with measurements taken at 72 or 120 hours after chemical dosing in a 96-well plate. Human neural progenitor cells (hNPC) are generated from human fetal brain cortex at gestational week (GW) 16-19. In the neural progenitor cell migration and differentiation assay (NPC2-5), hNPCs grown as spheres are plated on an extracellular matrix and migrate and differentiate out of the sphere core. The processes radial glia migration, neuronal and oligodendrocyte migration as well as neuronal differentiation, neuronal morphology and oligodendrocyte differentiation are studied using automated phase contrast imaging and automated fluorescence imaging in combination with high content image analysis. In parallel, the cell viability is assessed using an alamar blue viability assay and the cytotoxicity using a lactate dehydrogenase dependent membrane integrity assay.IUF_NPC2-5_cytotoxicity_72hr is one of 12 assay components measured from the IUF_NPC2-5 assay. It is designed to measure the cytotoxicity at 72 hr as assessed by membrane integrity related to the LDH dependent reduction of resazurin to resorufin in the supernatant of each well. The cytotoxicity is measured as fluorescence signal (relative fluorescence unit) in a multiplate reader. Data from the IUF_NPC2-5_cytotoxicity_72hr component was analyzed at the endpoint IUF_NPC2-5_cytotoxicity_72hr in the positive analysis fitting direction relative to the dynamic range and baseline of activity. Using a type of viability reporter, gain-of-signal activity can be used to understand cytotoxicity effects.
# Culture protocol: After the cell expansion period the cells are cultured for up to four weeks in which they are passaged every week as described in 3.6. Between one to three days after passaging spheres at a size of 0.3 mm are picked for the test method. For the assessment of neural progenitor cell migration and differentiation, the spheres are plated on poly-D-lysine/laminin coated 96-well flat bottom plates in differentiation medium (N2) to initiate migration and differentiation. Thereby one 0.3 mm big sphere is plated in the middle of a well. The differentiation medium consists of DMEM and Ham's F12 at a ratio of 3 to 1 supplemented with 1% N2 and 1% penicillin and streptomycin. Within 5 days NPCs radially migrate out of the sphere core and differentiate into radial glia cells (nestin positive), neurons (TUBB3 positive), oligodendrocytes (O4 positive) and astrocytes (GFAP positive). Cultivation during the test method is performed at 37C and 5% CO2 at a ph of 7.2-7.6.Exposure: 0.3 mm big hNPC are plated in the already prepared test conditions. Exposure starts at day 0 of differentiation and is continued over five days of differentiation until the experiment is terminated. Cells are fed with fresh medium at day 3 of differentiation. Therefore, half of the test condition solution (e.g. solvent control or compound dilution) is replaced by freshly prepared test condition solution.Test Method: Migration distance and cytotoxicity is determined after 72 hours based on brightfield images of each well. The assay is terminated by the assessment of cell viability and cytotoxicity as well as cell fixation after 120 h. Immunocytochemistry is performed for Hoechst positive nuclei, TUBB3 positive neurons and O4 positive oligodendrocytes. On the ICC images, migration after 120 hours, neuronal and oligodendrocyte number, neuronal morphology and neuron/oligodendrocyte specific migration is assessed. immunocytochemical staining (ICC) generates an image for each sphere. The plates are scanned using an automated high content imaging device and all nuclei and their positions are determined automatically based on their intensity and size. Images are imported to the Omnisphero software to run the image analysis that measures the following endpoints. […]
SMILES,outcome,AC50
C=CC1(C)OC(=O)N(c2cc(Cl)cc(Cl)c2)C1=O (configuration not stated),inactive,
Cc1ccc(-c2c(Cl)nc(C#N)n2S(=O)(=O)N(C)C)cc1,inactive,
COP(N)(=O)SC (configuration not stated),inactive,
CCCCOC(=O)c1ccccc1C(=O)OCCCC,inactive,
CN(C)C(=S)SSC(=S)N(C)C,,26.4 µM (active)
CNC(=O)ON=CC(C)(C)SC,inactive,
COC(=O)N(OC)c1ccccc1COc1ccn(-c2ccc(Cl)cc2)n1,inactive,
N#Cc1nn(-c2c(Cl)cc(C(F)(F)F)cc2Cl)c(N)c1S(=O)C(F)(F)F (configuration not stated),inactive,
CO/C=C(/C(=O)OC)c1ccccc1Oc1cc(Oc2ccccc2C#N)ncn1,inactive,
CCOc1cc(Oc2ccc(C(F)(F)F)cc2Cl)ccc1[N+](=O)[O-],inactive,
CC(C)(C)c1ccc(CSc2cnn(C(C)(C)C)c(=O)c2Cl)cc1,inactive,
CCCCC(CC)COC(=O)c1ccccc1C(=O)OCC(CC)CCCC (configuration not stated),inactive,
